# The full list was thinned out, with the strongest signals kept by preference.
# B1: Gal 4 (Homo sapiens), Q8K419 (protein)
# chain: MAYVPAPGYQPTYNPTLPYKRPIPGGLSVGMSVYIQGMAKENMRRFHVNFAVGQDDGADVAFHFNPRFDGWDKVVFNTMQSGQWGKEEKKKSMPFQKGKHFELVFMVMPEHYKVVVNGNSFYEYGHRLPVQMVTHLQVDGDLELQSINFLGGQPAAAPYPGAMTIPAYPAGSPGYNPPQMNTLPVMTGPPVFNPRVPYVGALQGGLTVRRTIIIKGYVLPTARNFVINFKVGSSGDIALHLNPRIGDSVVRNSFMNGSWGAEERKVAYNPFGPGQFFDLSIRCGMDRFKVFANGQHLFDFSHRFQAFQMVDTLEINGDITLSYVQI
# Legend:
# Experiment in all cases: glycan array binding signal (z-score within array); higher = stronger binding
# Conditions in all cases: glycan notation: IUPAC condensed, linker removed
# Fuc(a1-2)Gal = target: Fuc(a1-2)Gal
# Method in brief: (§1)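 From the Consortium for Functional Glycomics database, 3228 arrays were curated, keeping only those whose protein sequence was available. Binding is given as a within-array Z-score averaged across arrays sharing a protein sequence and across linkers. Negative Z-scores can be read as non-binding.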
# [1] = target: Fuc(a1-2)Gal(b1-3)GlcNAc(b1-3)[Fuc(a1-2)Gal(b1-3)GlcNAc(b1-6)]GalNAc
# Method in brief: as §1
# [2] = target: Fuc(a1-2)Gal(b1-3)GlcNAc6S
# Method in brief: as §1
# [3] = target: Fuc(a1-2)Gal(b1-4)GlcNAc(b1-2)Man(a1-3)[Fuc(a1-2)Gal(b1-4)GlcNAc(b1-2)Man(a1-6)]Man(b1-4)GlcNAc(b1-4)[Fuc(a1-6)]GlcNAc
# Method in brief: as §1
# [4] = target: Fuc(a1-2)Gal(b1-4)GlcNAc(b1-3)GalNAc
# Method in brief: as §1
# [5] = target: Fuc(a1-2)Gal(b1-4)GlcNAc(b1-3)[Fuc(a1-2)Gal(b1-4)GlcNAc(b1-6)]GalNAc
# Method in brief: as §1
# [6] = target: Fuc(a1-2)[Gal(a1-3)]Gal(b1-3)GalNAc
# Method in brief: as §1
# [7] = target: Fuc(a1-2)[Gal(a1-3)]Gal(b1-3)GlcNAc
# Method in brief: as §1
# [8] = target: Fuc(a1-2)[Gal(a1-3)]Gal(b1-4)Glc
# Method in brief: as §1
# [9] = target: Fuc(a1-2)[Gal(a1-3)]Gal(b1-4)GlcNAc(b1-3)GalNAc
# Method in brief: as §1
# [10] = target: Fuc(a1-2)[GalNAc(a1-3)]Gal
# Method in brief: as §1
# [11] = target: Fuc(a1-2)[GalNAc(a1-3)]Gal(b1-3)GlcNAc
# Method in brief: as §1
# [12] = target: Fuc(a1-2)[GalNAc(a1-3)]Gal(b1-3)GlcNAc(b1-2)Man(a1-3)[Fuc(a1-2)[GalNAc(a1-3)]Gal(b1-3)GlcNAc(b1-2)Man(a1-6)]Man(b1-4)GlcNAc(b1-4)GlcNAc
# Method in brief: as §1
# [13] = target: Fuc(a1-2)[GalNAc(a1-3)]Gal(b1-3)GlcNAc(b1-6)GalNAc
# Method in brief: as §1
# [14] = target: Fuc(a1-2)[GalNAc(a1-3)]Gal(b1-4)Glc
# Method in brief: as §1
# [15] = target: Gal(a1-4)Gal(b1-4)GlcNAc(b1-2)Man(a1-3)[Gal(a1-4)Gal(b1-4)GlcNAc(b1-2)Man(a1-6)]Man(b1-4)GlcNAc(b1-4)GlcNAc
# Method in brief: as §1
# Gal(b1-2)Gal = target: Gal(b1-2)Gal
# Method in brief: as §1
# Gal(b1-3)Gal = target: Gal(b1-3)Gal
# Method in brief: as §1
# [16] = target: Gal(b1-3)GalNAc(a1-3)[Fuc(a1-2)]Gal(b1-4)Glc
# Method in brief: as §1
# [17] = target: Gal(b1-3)GalNAc(a1-3)[Fuc(a1-2)]Gal(b1-4)GlcNAc
# Method in brief: as §1
# [18] = target: Gal(b1-3)[Fuc(a1-4)]GlcNAc(b1-2)Man(a1-3)[Gal(b1-3)[Fuc(a1-4)]GlcNAc(b1-2)Man(a1-6)]Man(b1-4)GlcNAc(b1-4)[Fuc(a1-6)]GlcNAc
# Method in brief: as §1
# [19] = target: Gal(b1-3)[Fuc(a1-4)]GlcNAc(b1-6)GalNAc
# Method in brief: as §1
# [20] = target: Gal(b1-4)GalNAc(a1-3)[Fuc(a1-2)]Gal(b1-4)GlcNAc
# Method in brief: as §1
# [21] = target: Gal(b1-4)GlcNAc(a1-6)Gal(b1-4)GlcNAc
# Method in brief: as §1
# [22] = target: Gal(b1-4)GlcNAc(b1-3)Gal(b1-4)Glc
# Method in brief: as §1
# [23] = target: Gal(b1-4)GlcNAc(b1-3)Gal(b1-4)[Fuc(a1-3)GlcNAc(b1-6)]Gal(b1-4)Glc
# Method in brief: as §1
# [24] = target: Gal(b1-4)GlcNAc(b1-6)[Gal(b1-3)]GalNAc
# Method in brief: as §1
# Gal3S(b1-4)GlcNAc = target: Gal3S(b1-4)GlcNAc
# Method in brief: as §1
# GalNAc(b1-3)GalNAc = target: GalNAc(b1-3)GalNAc
# Method in brief: as §1
# GalNAc(b1-4)Gal(b1-4)Glc = target: GalNAc(b1-4)Gal(b1-4)Glc
# Method in brief: as §1
# GalNAc(b1-4)GlcNAc = target: GalNAc(b1-4)GlcNAc
# Method in brief: as §1
# Kdn(a2-3)Gal(b1-4)Glc = target: Kdn(a2-3)Gal(b1-4)Glc
# Method in brief: as §1
# [25] = target: Man(a1-2)Man(a1-3)[Man(a1-2)Man(a1-6)]Man(a1-6)[Man(a1-2)Man(a1-2)Man(a1-3)]Man(b1-4)GlcNAc(b1-4)GlcNAc
# Method in brief: as §1
# [26] = target: Neu5Ac(a2-3)Gal(b1-3)GlcNAc(b1-3)Gal(b1-3)GlcNAc
# Method in brief: as §1
# [27] = target: Neu5Ac(a2-3)Gal(b1-4)GlcNAc(b1-2)Man
# Method in brief: as §1
# [28] = target: Neu5Ac(a2-3)Gal(b1-4)[Fuc(a1-3)]GlcNAc(b1-3)Gal(b1-4)[Fuc(a1-3)]GlcNAc(b1-3)Gal(b1-4)[Fuc(a1-3)]GlcNAc
# Method in brief: as §1
# [29] = target: Neu5Ac(a2-3)[GalNAc(b1-4)]Gal(b1-4)GlcNAc(b1-3)GalNAc
# Method in brief: as §1
# [30] = target: Neu5Ac(a2-6)Gal(b1-4)GlcNAc(b1-2)Man(a1-3)[Neu5Ac(a2-6)Gal(b1-4)GlcNAc(b1-2)Man(a1-6)]Man(b1-4)GlcNAc(b1-4)GlcNAc
# Method in brief: as §1
# [31] = target: Neu5Ac(a2-6)Gal(b1-4)GlcNAc(b1-2)Man(a1-6)[Man(a1-3)]Man(b1-4)GlcNAc(b1-4)GlcNAc
# Method in brief: as §1
# [32] = target: Neu5Ac(a2-6)GlcNAc(b1-4)GlcNAc
# Method in brief: as §1
# Neu5Ac(a2-8)Neu5Ac = target: Neu5Ac(a2-8)Neu5Ac
# Method in brief: as §1
# Neu5Ac(b2-6)GalNAc = target: Neu5Ac(b2-6)GalNAc
# Method in brief: as §1
# [33] = target: Neu5Ac9Ac(a2-3)Gal(b1-4)GlcNAc
# Method in brief: as §1
binder,measurement,setting,value
B1,glycan array binding signal (z-score),Fuc(a1-2)Gal,-0.2
same,glycan array binding signal (z-score),[1],-0.088
same,glycan array binding signal (z-score),[2],1.3
same,glycan array binding signal (z-score),[3],-0.202
same,glycan array binding signal (z-score),[4],-0.199
same,glycan array binding signal (z-score),[5],-0.189
same,glycan array binding signal (z-score),[6],0.833
same,glycan array binding signal (z-score),[7],2.91
same,glycan array binding signal (z-score),[8],3.5
same,glycan array binding signal (z-score),[9],-0.006
same,glycan array binding signal (z-score),[10],-0.2
same,glycan array binding signal (z-score),[11],4.09
same,glycan array binding signal (z-score),[12],1.51
same,glycan array binding signal (z-score),[13],1.99
same,glycan array binding signal (z-score),[14],9.63
same,glycan array binding signal (z-score),[15],-0.194
same,glycan array binding signal (z-score),Gal(b1-2)Gal,-0.201
same,glycan array binding signal (z-score),Gal(b1-3)Gal,0.459
same,glycan array binding signal (z-score),[16],13.2
same,glycan array binding signal (z-score),[17],2.3
same,glycan array binding signal (z-score),[18],-0.174
same,glycan array binding signal (z-score),[19],-0.193
same,glycan array binding signal (z-score),[20],2.3
same,glycan array binding signal (z-score),[21],-0.188
same,glycan array binding signal (z-score),[22],1.11
same,glycan array binding signal (z-score),[23],-0.185
same,glycan array binding signal (z-score),[24],-0.059
same,glycan array binding signal (z-score),Gal3S(b1-4)GlcNAc,-0.136
same,glycan array binding signal (z-score),GalNAc(b1-3)GalNAc,-0.182
same,glycan array binding signal (z-score),GalNAc(b1-4)Gal(b1-4)Glc,-0.211
same,glycan array binding signal (z-score),GalNAc(b1-4)GlcNAc,-0.18
same,glycan array binding signal (z-score),Kdn(a2-3)Gal(b1-4)Glc,-0.243
same,glycan array binding signal (z-score),[25],-0.178
same,glycan array binding signal (z-score),[26],0.182
same,glycan array binding signal (z-score),[27],-0.197
same,glycan array binding signal (z-score),[28],-0.198
same,glycan array binding signal (z-score),[29],-0.147
same,glycan array binding signal (z-score),[30],-0.187
same,glycan array binding signal (z-score),[31],-0.204
same,glycan array binding signal (z-score),[32],-0.205
same,glycan array binding signal (z-score),Neu5Ac(a2-8)Neu5Ac,-0.203
same,glycan array binding signal (z-score),Neu5Ac(b2-6)GalNAc,-0.196
same,glycan array binding signal (z-score),[33],-0.189

# Reference: the supplement of paper PMC8728848
